Experimental findings from PubChem BioAssay AID651813 (National Center for Advancing Translational Sciences (NCATS), 2012) are described below.

In all, about 2,100 compounds went through this assay and about 1,100 (52%) were called active. Roughly 27% stayed inconclusive and do not appear here. The set was probably picked from earlier hits. The list shows a part of the results. Unmarked numbers belong to inactive results. The call rests on the fitted dose curve; in most records, active means well fitted inhibition curve with a large enough effect; inconclusive means small, poorly fitted or top-dose-only effect; inactive means no such curve, though single readings can be large or run the other way.
Potency means the concentration at half of the fitted maximal effect.

Sequence of DNA dC->dU-editing enzyme APOBEC-3G (Homo sapiens) (Q9HC16 whole entry, looked up): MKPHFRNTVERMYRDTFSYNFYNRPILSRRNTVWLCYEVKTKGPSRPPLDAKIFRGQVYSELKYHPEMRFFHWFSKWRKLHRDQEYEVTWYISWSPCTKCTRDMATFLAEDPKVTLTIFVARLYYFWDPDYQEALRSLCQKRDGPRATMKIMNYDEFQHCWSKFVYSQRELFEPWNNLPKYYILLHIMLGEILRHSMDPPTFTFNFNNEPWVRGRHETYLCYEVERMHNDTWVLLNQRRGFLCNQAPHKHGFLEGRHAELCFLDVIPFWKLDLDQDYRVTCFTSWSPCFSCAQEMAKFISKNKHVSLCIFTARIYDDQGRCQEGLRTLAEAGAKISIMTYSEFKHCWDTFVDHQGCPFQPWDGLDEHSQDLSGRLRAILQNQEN

The target of this assay is DNA dC->dU-editing enzyme APOBEC-3G (Homo sapiens) (UniProt Q9HC16). Put plainly: qHTS for inhibitors of Vif-A3G interactions: Cherry picks counterscreen.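 Further: hits raise yellow fluorescence by blocking Vif-driven A3G-eYFP degradation; nearly all actives have a fitted effect of over 70% in size.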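 On max response: max response given as percent of control signal.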 To be noted: HeLa A3G-eYFP + Vif (tagged APOBEC3G with the HIV-1 protein that degrades it), eYFP fluorescence, 24 h. The method in brief:
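Readout is eYFP fluorescence (488 nm excitation, 500-530 nm emission) measured on Acumen Explorer after 24 h compound exposure, several concentrations, at 37 deg C. Cells: HeLa stably co-expressing Vif and C-terminally eYFP-tagged A3G; MG132 positive control.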
In general terms: In qHTS, concentration-response curves come from the screen itself.
For the compound `COc1ccc(/C=N/NC(=O)c2cccnc2)cc1COc1ccc(NC(C)=O)cc1`, the Potency was 12.5 µM (active).

Regarding `CN(NC(=O)c1ccccc1)c1nc2ccccc2nc1C(F)(F)F`, the Potency is 3.53 µM (active).

In the case of `COc1cc2nc(/C=C/c3ccc(N(C)C)cc3)sc2cc1SC`, the Potency is 5.17 µM (active).

For `Cc1ccc(S(=O)(=O)c2cc3ccccc3oc2=Nc2ccc3c(c2)OCO3)cc1`, the max response was 12.1%.

With `O=S(=O)(Nc1nc2ccccc2nc1Nc1cccc(S(=O)(=O)N2CCCCC2)c1)c1ccccc1`, the Potency was 20.6 µM (active).

Take `CCn1cc(/C=C/c2cc[n+](C)cc2)c2ccccc21`: the Potency is 1.77 µM (active).

For the compound `CCN(CC)c1ccc2cc(-c3nc4ccccc4n3C)c(=O)oc2c1`, the Potency was 1.3 µM (active).

For the compound `CCc1nnc(NC(=O)CSc2nnc(-c3ccccc3O)n2-c2ccc(C)cc2C)s1`, the Potency was 6.27 µM (active).

With `N#C/C(=C/c1ccc(O)c(O)c1)c1nc2ccccc2[nH]1`, the Potency was 3.14 µM (active).

In the case of `COC(=O)CCC(=O)NC(=S)Nc1sc(C)c(C)c1C(N)=O`, the Potency was 0.886 µM (active).

On to `CN(C)c1ccc(/C=C2\C(=N)N3N=C(CC(=O)N4CCCCC4)SC3=NC2=O)cc1`, for which the Potency is 4.61 µM (active).

With `N#Cc1ccc(-c2cccs2)nc1SCc1c(F)cccc1Cl`, the Potency is 1.84 µM (active).

With `CN1CCC(OC(=O)c2cc3cc(Cl)cc(Cl)c3oc2=O)CC1`, the max response was 17.4%.

For `CCOc1ccccc1N1CC(c2nc3ccccc3n2Cc2c(C)cc(C)cc2C)CC1=O` (stereo unspecified), the max response was -2.71%.

`COc1cc(C(=O)Nc2ccc(C)cc2)c2ccccc2n1`: the Potency is 2.5 µM (active).

Take `CCCn1nc(C(=O)N2CC(=O)Nc3ccccc32)c2ccccc2c1=O`: the Potency was 7.04 µM (active).

Take `CC(C)(C)C(=O)c1sc2nc(-c3cccs3)cc(C(F)(F)F)c2c1N`: the Potency is 0.731 µM (active).

On to `Cc1cc2nc(SCCOC(=O)Nc3cccc(Cl)c3)nc(C)c2cc1C`, for which the max response was 0.137%.

As to `CN1C(=S)N(c2cccnc2)C(=O)/C1=C\c1ccc(N(C)C)cc1`, the Potency is 11.2 µM (active).

As for `O=C(Cc1nc2ccccc2[nH]c1=O)c1ccc(Cl)cc1`, the Potency is 1.03 µM (active).

In the case of `CCCn1c(CN2CCN(C(=O)OCC)CC2)nc2cc(NC(=O)C(C)C)ccc21`, the Potency was 11.2 µM (active).

Turning to `O=C(NC1CC1)c1cccc2c1C(=O)c1ccc(N3CCC(Cc4ccccc4)CC3)cc1S2(=O)=O`, the Potency is 20.6 µM (active).

With `CCOC(=O)c1c(C)[nH]c(C(=O)N/N=C/c2cccc(OC)c2)c1C`, the Potency is 15.8 µM (active).

As to `COc1ccc(C(=O)Nc2cc(C(C)=O)c(/C=C/N(C)C)oc2=O)cc1`, the Potency is 9.94 µM (active).

For the compound `CCS(=O)(=O)C1=NN2C(=N)/C(=C\c3ccc(SCc4ccco4)o3)C(=O)N=C2S1`, the max response is 2.81%.

On to `CC(=O)/C(=C\N(C)C)Sc1ccc(Cl)cc1`, for which the max response is 12%.

With `COc1cc(C(=O)N/N=C/C2CC=CCC2)cc(OC)c1OC` (stereo unspecified), the max response is -11.5%.

As for `Cc1[nH]c2ccccc2c1/C=N/Nc1ccc([N+](=O)[O-])cc1`, the Potency was 8.2 µM (active).

On to `Nc1c(C(=O)C2CC2)sc2nc(-c3cccs3)cc(C(F)(F)F)c12`, for which the Potency was 0.461 µM (active).

Take `CCc1cc(/C=C/c2ccnc3ccccc23)ccc1N(C)C`: the Potency was 20.6 µM (active).

Regarding `Cc1c(CCCl)c(Cl)n2c(nc3ccccc32)c1C#N`, the Potency is 9.94 µM (active).

For the compound `COc1cc(/C=C2/SC(=Nc3ccc(O)cc3)NC2=O)ccc1O`, the Potency was 14.6 µM (active).

As to `CN1/C(=C/C=C(/C#N)C(N)=O)C(C)(C)c2ccccc21`, the Potency was 9.94 µM (active).

For the compound `COCc1cc(C)nc(SCC(=O)Nc2ccc3[nH]c(=O)[nH]c3c2)c1C#N`, the max response is -18.1%.

Turning to `COc1ccc(NC(=O)c2c(Cl)n(C)c3ccccc23)cc1`, the Potency is 14 µM (active).

Turning to `O=C(Nc1ccc(Cl)cc1)Nc1ccon1`, the max response was -27.2%.

For `COc1ccc2nc(N3C(=O)/C(=C/c4ccccc4)NC3=S)sc2c1`, the Potency was 11.6 µM (active).

`CCOC(=O)c1sc2cc([N+](=O)[O-])cc(SCC(C)C)c2c1N`: the Potency is 2.31 µM (active).

`Cc1ccc(S(=O)(=O)N2CCN(C(=O)CSC(=S)N3CCCC3)CC2)c(C)c1`: the max response is -17.2%.

As for `COc1ccccc1NC(=O)c1sc2ncn(CC(=O)Nc3ccccc3)c(=O)c2c1C`, the Potency was 18.4 µM (active).

`COc1ccc(-n2c(O)c(/C=N/NS(=O)(=O)c3ccc(C)c([N+](=O)[O-])c3)c3ccccc3c2=O)cc1OC`: the Potency was 4.61 µM (active).

With `N#CC1=C(N)Oc2cc(N)ccc2C1C1CC=CCC1` (stereo unspecified), the Potency was 5.59 µM (active).

As to `CC(=O)n1cc(/C=N/NC(=O)c2sc(C)nc2C)c2ccccc21`, the Potency was 17.7 µM (active).

Regarding `O=C(O)CSc1c2ccccc2cc2ccccc12`, the max response was -3.73%.

With `CC(=O)Nc1ccc(S(=O)(=O)N2CCSc3ccccc32)cc1`, the Potency is 4.98 µM (active).

Take `C=CCNC(=S)N/N=C/c1ccc(C)cc1C`: the max response is -13.8%.

`CCCN(CCC)c1ccc(/C=C/c2ccnc3ccccc23)cc1`: the Potency is 14.6 µM (active).

Consider `Cc1cc(/C=C2\SC(=S)N(Cc3ccco3)C2=O)c(C)n1-c1ccccc1`, for which the Potency is 23.1 µM (active).

`C/C(CCc1ccc2c(c1)OCO2)=N\NC(=S)NC(C)C`: the max response was 4.06%.

Consider `COc1ccccc1C1=NOC(COc2ccc3c(C)cc(=O)oc3c2)C1` (stereo unspecified), for which the Potency is 0.559 µM (active).

As for `Cc1csc(NC(=O)CCC(=O)N(CC(=O)NC2CCCC2)Cc2ccccc2)n1`, the max response is -14.8%.

As for `Cc1ccc(-c2nc3sc(C#N)c(N)n3c(=O)c2C#N)cc1`, the Potency was 25.9 µM (active).

`CCCn1nnc(NC(=S)NC(=O)c2ccccc2OC)n1`: the max response is 9.21%.

With `COc1ccc(/C=C2/CSC/C(=C/c3ccc(OC)c(OC)c3)C2=O)cc1OC`, the Potency is 5.59 µM (active).

With `Cc1ccc(NC(=O)/C(C#N)=C\c2ccc(-c3ccc(Cl)cc3)o2)c(C)c1`, the Potency was 5.8 µM (active).

Turning to `COC1=C/C(=C/c2c(N)n3nc(-c4ccc(C)cc4)sc3nc2=O)C=CC1=O`, the Potency was 20.6 µM (active).

For the compound `Cc1ccc(-c2nc3ncccc3o2)cc1NC(=O)c1ccc([N+](=O)[O-])o1`, the max response is 3.91%.

Turning to `O=C1/C(=C\c2ccc(O)cc2)SC(=S)N1Cc1ccccc1`, the max response was 39.2%.

For `O=C(NCc1ccco1)c1cccc2c1C(=O)c1ccc(N3CCC(Cc4ccccc4)CC3)cc1S2(=O)=O`, the Potency is 23.1 µM (active).

On to `N#C/C(N=Nc1ccccc1O)=N\Nc1ccccc1O`, for which the Potency was 16.4 µM (active).

`N#CC(C#N)=C1C=C2C=C(N3CCOCC3)CCC2CC1` (stereo unspecified): the max response is 51.3%.

In the case of `CCCCn1c(N)c(N(CCC(C)C)C(=O)c2ccc([N+](=O)[O-])o2)c(=O)[nH]c1=O`, the max response was -4.38%.

On to `CS(=O)(=O)Nc1ccc(C2=NN(S(C)(=O)=O)C(c3ccc4c(c3)OCO4)C2)cc1` (stereo unspecified), for which the Potency was 14 µM (active).

`CCN(CC)c1ccc(/C=C/c2cc(-c3ccccc3)c3ccccc3n2)cc1`: the Potency is 1.98 µM (active).

`O=[N+]([O-])c1ccccc1C1Nc2cccc3cccc(c23)N1`: the max response is 7.07%.

As for `Cc1ccc(-c2cc(NC=O)c3ncc(-c4cccc(C(=O)N(C)C)c4)n3c2)cc1`, the Potency is 8.86 µM (active).

Turning to `COc1ccc(-c2csc(-c3ccc(O)cc3)n2)cc1`, the Potency was 5.59 µM (active).

As for `C[n+]1cc(C(=O)N2CCCCC2)ccc1/C=C/c1c[nH]c2ccccc12`, the Potency was 17.7 µM (active).

`O=C1COc2ccc(C(=O)CSc3nc4ccccc4c(=O)n3-c3ccc(Cl)c(Cl)c3)cc2N1`: the Potency is 18.4 µM (active).

With `N=C1S/C(=C\c2ccc(-c3cccc(Cl)c3)o2)C(=O)N1c1nccs1`, the Potency is 16.4 µM (active).

As to `O=C(NC1CCCCC1)c1cccc2c1C(=O)c1ccc(N3CCC(Cc4ccccc4)CC3)cc1S2(=O)=O`, the Potency was 15.8 µM (active).

Turning to `CN(C)/C=N/C1=C(C#N)C(c2cccs2)c2ccc3ccccc3c2O1` (stereo unspecified), the Potency was 2.8 µM (active).

As for `N#CC(C(=S)Nc1ccccc1)c1nc2ccccc2[nH]1` (stereo unspecified), the max response is -4.48%.

Take `O=C(OCC12CC3CC(CC(C3)C1)C2)c1ccc(NCc2cc(O)ccc2O)cc1`: the max response was 39.2%.

For `CCNC(=S)N/N=C(\C)c1ccc(N2CCOCC2)cc1`, the max response is -8.21%.

Consider `COc1ccc(S(=O)(=O)N2CCN(C(=O)c3ccc([N+](=O)[O-])o3)CC2)cc1`, for which the max response was -0.426%.

In the case of `N#Cc1ccc(-c2ccco2)nc1SCc1ccccc1`, the max response was -26%.

As to `Cc1cccc2[nH]cc(/C=C3/C=Nc4ccccc43)c12`, the Potency was 18.4 µM (active).

On to `Cc1ccc2nc(/C(C#N)=C/c3ccc(-c4ccc(F)cc4F)o3)[nH]c2c1`, for which the Potency is 1.64 µM (active).

Turning to `N#CC1=C(N)Oc2c(sc3ccccc23)C1c1ccco1` (stereo unspecified), the Potency is 12.5 µM (active).

Take `COc1cccc(-c2ccc3c(N)c(C(=O)c4ccc(Br)cc4)sc3n2)c1`: the Potency is 20.6 µM (active).

On to `Cc1ccc2nccc(/C=C/c3ccc(N(C)C)cc3)c2c1`, for which the Potency was 11.6 µM (active).

For the compound `COc1ccc2c(C)cc(SCC#N)nc2c1`, the Potency was 18.4 µM (active).

In the case of `COC(=O)C1CCC(=O)N1C(c1ccc(OC)cc1)c1cc(OC)c(OC)c(OC)c1` (stereo unspecified), the Potency is 0.559 µM (active).

As to `Nc1c(C(=O)Nc2nc3ccccc3s2)sc2nc(-c3cccs3)ccc12`, the Potency is 6.51 µM (active).

With `Nc1ccccc1C=C1Cc2ccccc2C1=O`, the Potency is 7.31 µM (active).
